# From article PMC8384837, “Expanding the binding specificity for RNA recognition by a PUF domain”
# Assays:
# Experiment in all cases: yeast three-hybrid, YBZ-1, SC-Leu-His + 0.5 mM 3-AT, 4 days
# Settings in all cases: tags: N-Gal4 AD-HA kept; label: inside an RPR1-promoter hybrid RNA with tandem MS2 sites; ssRNA
# PUM1 PUF domain R7-RAS = PUM1 PUF domain R7-RAS (Homo sapiens, UniProt Q14671 828-1176, S1079R;N1080A;E1083S)
# Outline: (§1)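 A centromeric plasmid in strain YBZ-1 co-expressed Pumilio-1 PUF domain libraries, randomized at the three base-contacting residues of each repeat, with matching RNA elements; the strain carries a LexA–MS2 coat fusion and a HIS3 reporter. After four days on SC-Leu (input) or SC-Leu-His + 0.5 mM 3-AT (selection), the repeat regions were PCR-amplified and Illumina-sequenced. The interaction score is the log change in variant frequency from input to selection, using log2 and a pseudocount of 1 where absent.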
# PUM1 PUF domain R1-FAR = PUM1 PUF domain R1-FAR (Homo sapiens, UniProt Q14671 828-1176, S863F;R864A;Q867R)
# Outline: as §1
# PUM1 PUF domain R1-GMR = PUM1 PUF domain R1-GMR (Homo sapiens, UniProt Q14671 828-1176, S863G;R864M;Q867R)
# Outline: as §1
# PUM1 PUF domain R4-LGC = PUM1 PUF domain R4-LGC (Homo sapiens, UniProt Q14671 828-1176, N971L;H972G;Q975C)
# Outline: as §1
# PUM1 PUF domain R6-IWS = target: T1, PUM1 PUF domain R6-IWS (Homo sapiens, UniProt Q14671 828-1176, N1043I;Y1044W;Q1047S)
# T1 sequence: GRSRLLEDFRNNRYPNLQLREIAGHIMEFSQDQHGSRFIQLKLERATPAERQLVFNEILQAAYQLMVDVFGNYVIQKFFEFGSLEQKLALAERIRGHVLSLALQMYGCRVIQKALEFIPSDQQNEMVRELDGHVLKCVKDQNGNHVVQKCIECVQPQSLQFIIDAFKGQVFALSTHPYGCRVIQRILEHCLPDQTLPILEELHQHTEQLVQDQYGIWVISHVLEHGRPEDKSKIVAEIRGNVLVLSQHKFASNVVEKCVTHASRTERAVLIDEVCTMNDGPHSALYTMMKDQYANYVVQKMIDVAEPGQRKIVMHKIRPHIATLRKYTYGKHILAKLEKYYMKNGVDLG
# Outline: as §1
# PUM1 PUF domain R2-EHL = PUM1 PUF domain R2-EHL (Homo sapiens, UniProt Q14671 828-1176, N899E;Y900H;Q903L)
# Outline: as §1
# PUM1 PUF domain R5-RLD = PUM1 PUF domain R5-RLD (Homo sapiens, UniProt Q14671 828-1176, C1007R;R1008L;Q1011D)
# Outline: as §1
# PUM1 PUF domain R2-RVN = PUM1 PUF domain R2-RVN (Homo sapiens, UniProt Q14671 828-1176, N899R;Y900V;Q903N)
# Outline: as §1
# PUM1 PUF domain R8-SFQ = PUM1 PUF domain R8-SFQ (Homo sapiens, UniProt Q14671 828-1176, N1122S;Y1123F)
# Outline: as §1
sequence,measurement,setting,value
GGCUAGAACUAGUGGAUCCCCCGGCGCCCGGCGGCUCGAGCCCGGGUAAGUUUAAAUAGUCUGCAUGCCGCCGGGCGCCAUGCCUGCAGGUCGACUCUAGAAAACAUG,binding signal,PUM1 PUF domain R7-RAS,2.46 log2 enrichment (interaction score)
GGCUAGAACUAGUGGAUCCCCCGGCGCCCGGCGGCUCGAGCCCGGGUAAGUGUAAAUCGUCUGCAUGCCGCCGGGCGCCAUGCCUGCAGGUCGACUCUAGAAAACAUG,binding signal,PUM1 PUF domain R1-FAR,0.5 log2 enrichment (interaction score)
same,binding signal,PUM1 PUF domain R1-GMR,3.57 log2 enrichment (interaction score)
GGCUAGAACUAGUGGAUCCCCCGGCGCCCGGCGGCUCGAGCCCGGGUAAGUGUAAAUUGUCUGCAUGCCGCCGGGCGCCAUGCCUGCAGGUCGACUCUAGAAAACAUG,binding signal,PUM1 PUF domain R1-FAR,4.18 log2 enrichment (interaction score)
same,binding signal,PUM1 PUF domain R1-GMR,1.96 log2 enrichment (interaction score)
GGCUAGAACUAGUGGAUCCCCCGGCGCCCGGCGGCUCGAGCCCGGGUAAGUGUAAAUAGUCUGCAUGCCGCCGGGCGCCAUGCCUGCAGGUCGACUCUAGAAAACAUG,binding signal,PUM1 PUF domain R4-LGC,4 log2 enrichment (interaction score)
same,binding signal,PUM1 PUF domain R6-IWS,2.75 log2 enrichment (interaction score)
GGCUAGAACUAGUGGAUCCCCCGGCGCCCGGCGGCUCGAGCCCGGGUAAGUGUAAAAAGUCUGCAUGCCGCCGGGCGCCAUGCCUGCAGGUCGACUCUAGAAAACAUG,binding signal,PUM1 PUF domain R2-EHL,3.07 log2 enrichment (interaction score)
GGCUAGAACUAGUGGAUCCCCCGGCGCCCGGCGGCUCGAGCCCGGGUAAGUGUCAAUAGUCUGCAUGCCGCCGGGCGCCAUGCCUGCAGGUCGACUCUAGAAAACAUG,binding signal,PUM1 PUF domain R5-RLD,2.78 log2 enrichment (interaction score)
GGCUAGAACUAGUGGAUCCCCCGGCGCCCGGCGGCUCGAGCCCGGGUAAGUGUUAAUAGUCUGCAUGCCGCCGGGCGCCAUGCCUGCAGGUCGACUCUAGAAAACAUG,binding signal,PUM1 PUF domain R5-RLD,0.72 log2 enrichment (interaction score)
GGCUAGAACUAGUGGAUCCCCCGGCGCCCGGCGGCUCGAGCCCGGGUAAGUGUAAAGAGUCUGCAUGCCGCCGGGCGCCAUGCCUGCAGGUCGACUCUAGAAAACAUG,binding signal,PUM1 PUF domain R2-RVN,3.32 log2 enrichment (interaction score)
GGCUAGAACUAGUGGAUCCCCCGGCGCCCGGCGGCUCGAGCCCGGGUAAGCGUAAAUAGUCUGCAUGCCGCCGGGCGCCAUGCCUGCAGGUCGACUCUAGAAAACAUG,binding signal,PUM1 PUF domain R8-SFQ,2.84 log2 enrichment (interaction score)
